VACV Venus inh: qHTS for Stage-Specific Inhibitors of Vaccinia Orthopoxvirus: Venus Reporter Primary qHTS; Vaccinia virus Venus reporter expression, fluorescence; Potency, µM (titrated, usually from 36.5 µM), for inactives: top-dose activity change, negative = inhibition, actives largely listed as inhibitors; 330,000 tested, 0.46% active; calls by dose curve; tested in A549 cells; further: nearly all actives have a fitted effect of over 30% in size
Vaccinia mCherry: qHTS for Stage-Specific Inhibitors of Vaccinia Orthopoxvirus: mCherry Reporter Primary qHTS | Potency, µM (top dose mostly 36.5 µM), without a hit: at the top dose activity change, negative = inhibition, hits mostly inhibitors | 310,000 tested, 0.63% active | Vaccinia virus mCherry reporter infection, fluorescence; calls by dose curve; tested in A549 cells; further: nearly all actives have a fitted effect of over 35% in size
Lassa entry inh: qHTS for Inhibitors of binding or entry into cells for Lassa Virus; Lassa virus pseudotype entry inhibition, cell reporter; Potency, µM (doses to about 37.9 µM), for inactives: top-dose activity change, negative = inhibition, usual class: inhibitors; 300,000 tested, 1.2% active; AID 540256, 2011; calls by dose curve; tested in HEK293 cells; further: nearly all actives have a fitted effect of over 50% in size
HCV inh: qHTS Assay for Inhibitors of Hepatitis C Virus (HCV) | AID 651820, 2012 | Huh7.5.1 HCVcc-Cre infection, luciferase reporter, 44 h | Potency, µM (highest dose often 41.8 µM), for the others: top-dose activity change, negative = inhibition, most hits filed as inhibitors | 340,000 tested, 3.4% active; active means well fitted inhibition curve with a large enough effect; inconclusive means small, poorly fitted or top-dose-only effect, or another doubt; inactive means no such curve, though single readings can be large or run the other way
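A cell-based infection assay in which seeded cells (1,000 per well) receive test compound after 4 h, are inoculated with HCVcc-Cre at approximately 0.5 moi, and are incubated 44 h before luminescence detection.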
Marburg entry inh: qHTS for inhibitors of binding or entry into cells for Marburg Virus. 300,000 tested, 1.8% active. Marburg virus pseudotyped entry inhibition, cell reporter. AID 540276, 2011. Potency, µM (top dose mostly 37.8 µM), for inactives: top-dose activity change, negative = inhibition, most hits filed as inhibitors; calls by dose curve; tested in HEK293 cells
* marks the source's active call; other numbers are inactive results; i = inactive; ? = inconclusive; nt = no result shown; [ ] = dose if it differs, or a comment. An excerpt weighted towards active compounds, which were near 4.6% of everything screened. On the % scale 0 is the no-effect control and ±100 the full control effect; potency means the concentration at half of the fitted maximal effect.

SMILES	VACV Venus inh	Vaccinia mCherry	Lassa entry inh	HCV inh	Marburg entry inh
CCOC(=O)[C@]12Cc3cc(Cl)ccc3[C@H]1N(Cc1ccccc1)C(=O)c1ccccc12	-2%	?	nt	-13%[8.37 µM]	nt
CCCN(CC(=O)Nc1ccccc1C)C(=O)/C=C/c1ccc(S(=O)(=O)N2CCCCCC2)cc1	-16%	-11%	-24%	?	11µM*
CCOc1ccc(C(C)=O)cc1COC(=O)C1=COCCO1	-13%	nt	-1%	10µM*	16%
COC(=O)c1ccc(NC(=O)CC2C(=O)N(c3cccc(C)c3)C(=O)N2Cc2ccco2)cc1 (configuration not stated)	3%	1%	4%[46.1 µM]	nt	nt
CN(CC(=O)Nc1ccc(Cl)cc1)C(=O)c1cccc(S(=O)(=O)N2CCN(Cc3ccccc3)CC2)c1	-24%	-13%	-18%	11µM*	?
C=C(C)COc1ccc(-c2[nH]ncc2Oc2cccc(OC)c2)c(O)c1	?	?	1.6µM*	?	-30%
C[C@H]1CC[C@H]2C(=O)N(Cc3ccc(Cl)cc3)C[C@H](O)CN2[C@H]1c1ccc(Br)cc1	nt	nt	nt	nt	-2%[14.2 µM]
CCCNc1nc2c(c(=O)n(C)c(=O)n2C)n1CCc1ccccc1	nt	nt	?	14µM*	?
CN(C)CCNC(=O)CN1C(=O)COc2ccc(S(=O)(=O)N3CCCC3)cc21	-1%	-3%	1%[46.1 µM]	nt	2%[46.1 µM]
Cc1ccc2c(c1)[nH]c1c(N3CCN(Cc4ccccc4)CC3)ncnc12	?	?	21µM*	3.2µM*	16µM*
CCOC(=O)C1=C(CSc2nc3c(cc2C#N)CN(C)CC3)OC(N)=C(C#N)C1c1ccc(Cl)cc1 (configuration not stated)	-1%	nt	8%	13µM*	?
Cc1ccccc1N(C)C(=O)c1noc2c1COc1ccccc1-2	-6%	-12%	1%[46.1 µM]	nt	0%[46.1 µM]
CC(C)(CC(=O)O)CC(=O)N1CCN(c2nc3ccc(Cl)cc3s2)CC1	nt	nt	nt	9%	nt
O=C(Cn1cc(SCc2ccccc2Cl)c2ccccc21)N1CCCCCC1	-13%	i	?	nt	nt
N#Cc1ccccc1NC(=O)C(=O)NCCc1csc(-c2ccc(C(F)(F)F)cc2)n1	?	-27%	?	nt	nt
Cc1nc2ccccc2cc1OCc1ccc(Cl)cc1	nt	nt	0%	7.1µM*	?
Cn1c(=O)c2c(nc(NCCO)n2CCc2ccccc2)n(C)c1=O	-26%	-2%	-16%	?	?
CCCn1c(C)nc2c(c1=O)c1nc3ccccc3nc1n2CCC1=CCCCC1	nt	nt	?	-30%	23µM*
Fc1ccc2[nH]c3c(NCc4ccccc4)ncnc3c2c1	?	?	-30%	7.9µM*	?
COc1cccc(/C=N/NC(=O)c2cnccn2)c1O	-5%	4.5µM*	nt	-8%	nt
Cc1sc(NC(=O)c2ccco2)c(C(Nc2ccccn2)c2ccccc2)c1C (configuration not stated)	-16%	-28%	?	14µM*	-18%
O=C(NCC1CCCO1)c1cccc(S(=O)(=O)N2CCCCC2)c1 (configuration not stated)	-10%	-15%	-10%	0%	?
CCN(CC)S(=O)(=O)c1ccc(NC(=O)C(C)N(c2ccc(OC)cc2)S(C)(=O)=O)cc1 (configuration not stated)	nt	nt	?	10µM*	-30%
COc1ccc2c(c1)[C@H](C=Cc1ccccc1)[C@@H]([C@H](O)CO)O2	nt	nt	nt	nt	17%[14.2 µM]
CCOc1ccc2[nH]c3c(N4CCN(c5ccccn5)CC4)ncnc3c2c1	nt	nt	?	1µM*	?
SMILES	VACV Venus inh	Vaccinia mCherry	Lassa entry inh	HCV inh	Marburg entry inh
COc1cccc(/C=N/NC(=O)c2cc(-c3cccn3C)n[nH]2)c1O	?	4µM*	2.2µM*	5µM*	8.9µM*
COc1ccccc1NC(=O)Nc1ccc(Cl)c(S(=O)(=O)Nc2ccccc2OC)c1	-7%	-8%	?	?	?
Cc1nc(OCc2ccccc2)c2ccccc2n1	-16%	nt	?	?	?
COc1ccc(CN2CC[C@H]3C=CC[C@@H](C(=O)Nc4nccs4)[C@H]3C2=O)cc1OC	-22%	-9%	nt	nt	nt
COc1ccc(N2CCN(Cc3nc4c(c(=O)[nH]c(=O)n4C)n3CC(C)C)CC2)cc1	-5%	-12%	3%[46.1 µM]	nt	7%[46.1 µM]
COc1ccc2[nH]c(CN3CCC(CO)(CCOc4ccccc4)CC3)c(C)c2c1	-11%	-29%	?	10µM*	?
Cc1ccccc1C(=O)N/N=C/c1ccc([N+](=O)[O-])s1	?	-22%	-24%	?	4.1µM*
CCOc1ccc(NC(=O)C(=O)NCCc2csc(-c3ccc(F)cc3)n2)cc1	-6%	-10%	-4%[46.1 µM]	nt	nt
CC(C)c1c(C(=O)NCC2(N3CCOCC3)CCCC2)cnn1-c1nccc(-c2cccs2)n1	-8%	-13%	nt	nt	nt
CNC(=S)N1N=C(c2ccc(C)cc2)CC1c1ccc(Cl)cc1 (configuration not stated)	nt	nt	9.2µM*	?	?
Nc1nonc1C(=O)NCCNCc1ccccc1OCc1ccccc1F	nt	nt	2%	-29%	?
CC(CCc1ccccc1)NC(=O)Cn1c(=O)nc(-c2ccccc2F)c2cc(Cl)ccc21 (configuration not stated)	-23%	-4%	?	nt	nt
O=C1c2cccc(OCC(=O)N3CCCc4ccccc43)c2CCN1Cc1cccnc1	-29%	?	?	?	?
CC(C)CCn1c(Oc2ccccc2F)nc2c1c(=O)n(C)c(=O)n2C	-12%	-18%	-22%[46.1 µM]	nt	nt
Cc1ccccc1CNC(=O)C(=O)NCC(c1ccco1)S(=O)(=O)c1ccc(F)cc1 (configuration not stated)	-12%	-14%	?	nt	nt
CCOC(=O)c1ccc(NC(=S)NCCc2ccc(F)cc2)cc1	4%	11%	-4%	11µM*	-24%[46.1 µM]
Cc1nc(NCc2cccc3c2OCO3)sc1-c1ccn(CC2CCCN(C)C2)n1 (configuration not stated)	12%	-7%	nt	nt	nt
COc1cc(=O)n2c(c1C(=O)NC(C)c1ccco1)CCN(C(=O)c1ccnc(Cl)c1)CC2 (configuration not stated)	-8%	-12%	nt	nt	nt
CCOc1ccc2oc(C(=O)N3CCN(c4ccccn4)CC3)c(C)c2c1	-13%	-17%	1%	-12%	2%
CCOC(=O)c1c(C)n(Cc2ccco2)c2ccc(OC)cc12	-22%	-7%	-16%	13µM*	3%

Screening data (PubChem BioAssay)
